Assay outcomes deposited in PubChem BioAssay by several laboratories.
Hits are enriched below; roughly 9.6% of the tested compounds scored in any of these assays.
PostGolgi ctrl: yeast control strain growth, post-Golgi counter-screen | efflux-deficient yeast background strain, growth absorbance A615, 16 h | inhibition, % at 10 µM | 98,000 compounds, 5% hits | AID 738
PostGolgi yeast: growth inhibition of a yeast mutant, post-Golgi transport screen; post-Golgi transport phenotypic cell assay; inhibition, % at 10 µM; 98,000 compounds, 0.9% hits; AID 739;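 note: yeast cells grown in 1536-well plates; yeast grown about 18 h at 30C before absorbance read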
hDAT+cocaine: modulates human dopamine transporter uptake under cocaine. Q01959. LLC-PK1 hDAT cells, [14C]-dopamine uptake with cocaine IC80; actives deviate in either direction. B-score at 10 µM. 110,000 compounds, 1.3% hits;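 active = Z score or B-score, a plate-position-corrected score, falls beyond the plate's 99.7% confidence bounds, in either direction; inactive = both scores lie inside the 99.7% bounds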;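 note: scored against the spread of the other compound wells on the same plate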
PLAP act: activators of human placental alkaline phosphatase; purified PLAP enzyme, luminescent substrate read-out; hits give high values; activation fold at 20 µM; P05187; 96,000 compounds, 1.2% hits; in the data active = activation fold above about 2
Cav3 T inh: human Cav3.2 channel inhibition, primary screen | O95180 | Cav3.2-expressing cells, Fluo-4 calcium fluorescence FDSS; hits give low values | B-score at 10 µM | 100,000 compounds, 4% hits | AID 449739;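 active = single-dose well whose peak fluorescence ratio is a statistical outlier from its plate by either plate-standardised score or position-corrected B-score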
Starred values were filed as active, the others as inactive. Cut-off read from the data, not from the text of the source, unless noted: active = inhibition above about 30%; inactive = the rest.

`COc1cc(-c2nc3n(n2)C(c2cccc(OC)c2OC)C2=C(CCCC2=O)N3)cc(OC)c1OC` (stereo not given) gave PostGolgi ctrl -9.2, PostGolgi yeast 9.2, hDAT+cocaine 2.67*, PLAP act 1 and Cav3 T inh 1.66.
Screening COc1ccc(-c2nnn(CC(=O)N(Cc3ccccc3Cl)C(C(=O)NCC3CCCO3)c3ccco3)n2)cc1OC (stereo not given) returned PostGolgi ctrl 0.8, PostGolgi yeast 4.2, hDAT+cocaine 1.01, PLAP act 2* and Cav3 T inh -0.999.
`O=C(Cc1cccs1)N(Cc1ccco1)C1(C(=O)NC2CCCCC2)CCCCC1` gave PostGolgi ctrl 25.4, PostGolgi yeast -15.9, hDAT+cocaine -0.00619, PLAP act 1.3 and Cav3 T inh -7.14*.
Screening CC(C)c1ccc2c(c1)C(c1ccc(N3CCOCC3)cc1)=NNC(c1cccs1)=N2 returned PostGolgi ctrl 42.2*, PostGolgi yeast -1.4, hDAT+cocaine -0.298, PLAP act 1.2 and Cav3 T inh -5.05.
COc1ccc(S(=O)(=O)N(CC(=O)N2CCN(C)CC2)c2ccc(C)cc2)cc1OC was read as PostGolgi ctrl 7.4, PostGolgi yeast -1.0, hDAT+cocaine -0.0306, PLAP act 1.4 and Cav3 T inh 0.069.
For CC1Cc2nc(SCC(=O)NCc3ccco3)n(Cc3ccccc3)c(=O)c2S1 (stereo not given) the results were PostGolgi ctrl 43.2*, PostGolgi yeast -14.9, hDAT+cocaine -1.1, PLAP act 0.9 and Cav3 T inh 0.131.
For CC(=C/c1ccccc1)/C=N/n1c(-c2ccco2)n[nH]c1=S the results were PostGolgi ctrl 33.4*, PostGolgi yeast 8.6, hDAT+cocaine 0.0364, PLAP act 1.1 and Cav3 T inh -2.77.
For CN(CC(=O)N1CCc2ccccc21)S(=O)(=O)c1cccc2cccnc12 the results were PostGolgi ctrl 12.6, PostGolgi yeast -4.9, hDAT+cocaine 0.583, PLAP act 0.9 and Cav3 T inh 0.263.
For COc1ccc(CNC(=O)CN(Cc2ccc(Cl)cc2)S(=O)(=O)c2ccccc2)cc1 the results were PostGolgi ctrl 39.1*, PostGolgi yeast -7.1, hDAT+cocaine 0.00481, PLAP act 0.6 and Cav3 T inh -0.938.
COc1ccccc1N1CCN(C(=O)C2CCN(S(=O)(=O)c3ccc(Cl)cc3)CC2)CC1 was read as PostGolgi ctrl 27.2, PostGolgi yeast 3.7, hDAT+cocaine 1.27, PLAP act 1.5 and Cav3 T inh -1.6.
`CCOc1cc(C2C(C(=O)c3ccccc3)=C(C(=O)OC)Nc3nnnn32)ccc1O` (stereo not given) gave PostGolgi ctrl 10.1, PostGolgi yeast -9.5, hDAT+cocaine -0.44, PLAP act 0.9 and Cav3 T inh 0.35.
For CCCSc1nnc(Cn2c(=O)sc3ccccc32)n1C the results were PostGolgi ctrl 11.5, PostGolgi yeast 3.0, hDAT+cocaine -0.167 and Cav3 T inh -0.146.
`COc1ccc(-c2cc(C(F)(F)F)nc(SCC(=O)Nc3cc(C)on3)n2)cc1OC` gave PostGolgi ctrl 25.5, PostGolgi yeast 2.4, hDAT+cocaine -0.343, PLAP act 1 and Cav3 T inh -2.48.
Cc1ccc(NC(=O)Cn2cncc2-c2ccc([N+](=O)[O-])cc2)cc1C was read as PostGolgi ctrl 33.2*, PostGolgi yeast 1.4 and PLAP act 1.1.
For Cc1ccc(S(=O)(=O)N2CCCCC2)cc1C(=O)Nc1ncn[nH]1 the results were PostGolgi ctrl 16.3, PostGolgi yeast 2.0 and PLAP act 1.1.
For Cc1ccc(C)c(Cn2nnc3c(=O)[nH]c(C4CCCN(C(=O)C5CCCCC5)C4)nc32)c1 (stereo not given) the results were PostGolgi ctrl 8.1, PostGolgi yeast -1.1, hDAT+cocaine 3.97*, PLAP act 1.5 and Cav3 T inh -1.13.
Screening CCOc1ccc(/C=N/NC(=O)c2ccc(Cn3cc([N+](=O)[O-])cn3)o2)cc1 returned PostGolgi ctrl 1.2, PostGolgi yeast 20.1, hDAT+cocaine 1.7, PLAP act 0.9 and Cav3 T inh -0.294.
For CC1=Nc2ncnn2C(c2ccccc2)/C1=N\O (stereo not given) the results were PostGolgi ctrl 6.5, PostGolgi yeast -1.7, hDAT+cocaine 0.154, PLAP act 1 and Cav3 T inh -0.292.
N#CCC(=O)NCC1(c2ccccc2)CCCC1 was read as PostGolgi ctrl 17.2, PostGolgi yeast -7.1, hDAT+cocaine -0.0578, PLAP act 0.9 and Cav3 T inh -0.0484.
Screening CCc1nc(NCc2ccc3c(c2)OCO3)c2oc3ccccc3c2n1 returned PostGolgi ctrl 55.2*, PostGolgi yeast 0.2, hDAT+cocaine -0.656, PLAP act 1.2 and Cav3 T inh -3.68*.
`COC(=O)[C@@H]1CCCN1C(=O)[C@@H](NC(=O)OC(C)(C)C)C(C)C` gave hDAT+cocaine -0.237 and Cav3 T inh 1.07.
`CCOC(=O)c1c(N)sc2c(O)c(Br)ccc12` gave PostGolgi ctrl 48.6*, PostGolgi yeast 12.3, hDAT+cocaine 0.61, PLAP act 1 and Cav3 T inh 1.44.
`COc1ccc(S(=O)(=O)N2CCOCC2)cc1Cl` gave PostGolgi ctrl 1.0, PostGolgi yeast -6.6, hDAT+cocaine -1.17, PLAP act 1 and Cav3 T inh -0.214.
Cc1ccc(N2CC3=C(C2=O)C(c2ccccc2)NC(=O)N3C)cc1 (stereo not given) was read as PostGolgi ctrl 0.8, PostGolgi yeast -3.5, hDAT+cocaine -1.51*, PLAP act 1.1 and Cav3 T inh -0.152.
`COCc1cc(=O)[nH]c2cc(NC(=O)C(C)(C)CCl)c(C)cc12` gave PostGolgi ctrl 10.2, PostGolgi yeast -5.4, hDAT+cocaine -7.76*, PLAP act 0.9 and Cav3 T inh -0.0304.
Screening CCOC(=O)C1=C(C)N(C)C(C)=C(C(=O)OCC)C1c1ccc(C(=O)OC)cc1 returned PostGolgi ctrl 12.3, PostGolgi yeast -3.6, hDAT+cocaine -2.3, PLAP act 1.8 and Cav3 T inh -7.01*.
`COc1ccc(/C=N/NC(=O)C(Cc2c[nH]c3ccccc23)NC(=O)OCC(C)C)cc1[N+](=O)[O-]` (stereo not given) gave PostGolgi ctrl -6.6, PostGolgi yeast 10.8 and PLAP act 1.1.
Screening Cc1ccc(C2Nc3ccccc3C(=O)N2Cc2ccco2)cc1 (stereo not given) returned PostGolgi ctrl 1.0, PostGolgi yeast 6.3, hDAT+cocaine 0.432, PLAP act 1 and Cav3 T inh -1.98.
`C[C@H]1CCC[C@]2(O[C@H](CCO)C[C@@H](O)[C@@H]2O)O1` gave hDAT+cocaine -0.0521 and Cav3 T inh 0.198.
`CCC(C)(C(=O)NC1CCCC1)N(C(=O)c1cnccn1)c1c(C)n(C)n(-c2ccccc2)c1=O` (stereo not given) gave PostGolgi ctrl 1.3, PostGolgi yeast 25.4, hDAT+cocaine -0.412 and PLAP act 0.9.
For COc1cc(C(=O)Nc2cccc3cccnc23)cc(OC)c1OC the results were PostGolgi ctrl 4.7, PostGolgi yeast 31.8*, hDAT+cocaine -0.773, PLAP act 1.3 and Cav3 T inh -0.248.
COc1cc(CCC(=O)N2CCN(S(=O)(=O)c3ccc(C)c(C)c3)CC2)cc(OC)c1OC was read as PostGolgi ctrl 0.2, PostGolgi yeast 17.2, hDAT+cocaine 0.387, PLAP act 1.4 and Cav3 T inh 0.604.
Screening O=C(Cn1cnc2c(oc3ccccc32)c1=O)N1CCCc2ccccc21 returned PostGolgi ctrl 8.1, PostGolgi yeast 7.2, hDAT+cocaine 0.503, PLAP act 1.1 and Cav3 T inh 0.0893.
O=C(CN1CCCC1)N/N=C/c1ccc(-c2cccc(Cl)c2)o1 was read as PostGolgi ctrl 9.4, PostGolgi yeast 2.9, hDAT+cocaine 0.356, PLAP act 1.5 and Cav3 T inh 0.36.
Screening O=C(NCc1ccc(C(F)(F)F)cc1)C12CN(Cc3ccccc3)CC1C(c1cccc([N+](=O)[O-])c1)=NO2 (stereo not given) returned PostGolgi ctrl 5.1, PostGolgi yeast -6.1, hDAT+cocaine -0.0635, PLAP act 1.1 and Cav3 T inh -3.16*.
